Screening data deposited in PubChem by National Center for Advancing Translational Sciences (NCATS).
Sampled rows, rich in hits. Any-hit rate of the full collection: about 19%.
SARS PLP yeast – qHTS of Yeast-based Assay for SARS-CoV PLP; S. cerevisiae expressing SARS-CoV PLpro, growth rescue; Potency, µM (top dose mostly 32.9 µM), for the others: at the top dose activity, positive = growth rescue, actives largely listed as activators; 330,000 tested, 0.19% active; calls by dose curve; further: potency means the concentration at half of the fitted maximal effect; 0% is about no effect; nearly all actives have a fitted effect of over 55% in size
Shiga inhibitor – A qHTS for Small Molecule Inhibitors of Shiga Toxin; inhibition, % at 38.7 µM; Vero cells, Shiga toxin protein synthesis inhibition reporter; 290,000 tested, 9.2% active; in the data active means inhibition mostly above about 28%, no sharp cut-off; inactive means mostly below about 43%; further: 0% is about no effect
AMA1-RON2 inh – qHTS for Inhibitors of AMA1-RON; Towards Development of Antimalarial Drug Lead: Primary Screen; 360,000 tested, 0.2% active; AlphaScreen AMA1-biotinylated RON2 peptide binding; Potency, µM (highest dose often 58.2 µM), without a hit: at the top dose activity change, negative = inhibition, hits mostly inhibitors;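 further: potency means the concentration at half of the fitted maximal effect; 0% = vehicle wells and -100% = peptide control; nearly all actives have a fitted effect of over 45% in size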
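AMA1 (3D7) with his tag at 25 nM final met compounds first, then biotinylated RON2 peptide at 25 nM; detection used donor plus acceptor beads, 10 µg/mL apiece, read by AlphaScreen after 30 min at room temperature.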
Pf growth 96h – Primary qHTS for delayed death inhibitors of the malarial parasite plastid, 96 hour incubation; P. falciparum luciferase reporter growth, 96 h; Potency, µM (top dose mostly 28.7 µM), for inactives: top-dose activity change, negative = inhibition, actives largely listed as inhibitors; 320,000 tested, 6.9% active; AID 504834, 2011; further: potency means the concentration at half of the fitted maximal effect; on the % scale 0 is the no-effect control and ±100 the full control effect
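Delayed-death screen, second-generation endpoint: infected erythrocytes, 2% hematocrit, 0.05% parasitemia final; 96 hours at 37 C, 5% CO2; luciferase detection reagent; luminescence decrease equals reduced growth.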
Cycloheximide cs – Cycloheximide Counterscreen for Small Molecule Inhibitors of Shiga Toxin; cell reporter, cycloheximide protein synthesis inhibition counterscreen; max response, %; 300,000 tested, 12% active; in the data active means max response mostly above about 13%, no sharp cut-off; inactive means mostly below about 14%; further: read at 38.3 µM for the half of the compounds with a filed dose; 0% is about no effect
Pf growth 48h – Primary qHTS for delayed death inhibitors of the malarial parasite plastid, 48 hour incubation. P. falciparum luciferase growth in erythrocytes, 48 h. Potency, µM (top dose mostly 28.7 µM), for the others: at the top dose activity change, negative = inhibition, most hits filed as inhibitors. 310,000 tested, 5.9% active; further: potency means the concentration at half of the fitted maximal effect; on the % scale 0 is the no-effect control and ±100 the full control effect
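Here the parasites carry a stable luciferase gene and grow inside erythrocytes in Albumax-based RPMI medium with compound for one erythrocytic cycle. Activity is scored as loss of luminescent signal.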
Numbers without * were called inactive; i = inactive; u = inconclusive; x = no result shown; + = active, no number; [ ] = remark or other dose. Unless noted, the call rests on the fitted dose curve; in most records, active means well fitted curve in the direction sought with a large enough effect; inconclusive means small, poorly fitted or top-dose-only effect, or another doubt; inactive means no such curve, though single readings can be large; an effect the other way counts as inactive or inconclusive.

SMILES	SARS PLP yeast	Shiga inhibitor	AMA1-RON2 inh	Pf growth 96h	Cycloheximide cs	Pf growth 48h
Cc1ccc(C)c(CSC2=NN3CCCC(=O)N=C3S2)c1	-6%	14	5%	-23%	2	-22%
COc1ccccc1CCc1nnc(CCC(=O)NC(C)Cc2cccc(C)n2)o1 (stereo not drawn)	0%	36	-7%	7%	1	-14%
O=S(=O)(c1ccc(Cl)nc1)N1CCN(Cc2ccc3c(c2)OCO3)CC1	-2%	-11	10%	x	-2	-6%
C=CC(C)N1C(=O)S/C(=C\c2ccc(N3CCOCC3)cc2C)C1=O (stereo not drawn)	-16%	-8	3%[2.32 µM]	u	17*	13%
C/C(CC(O)c1ccc2ccccc2n1)=N/O (stereo not drawn)	-3%	-10	-7%	-24%	10	x
CSc1nc2ccc3nc(NC(=O)c4cccs4)sc3c2s1	0%	51*	2%	u	43*	-16%
O=C(O)Cn1c2ccccc2c2n[nH]c(=S)nc21	9%	x	88%	3.7µM*	-4	-5%
O=C(N/N=C/c1ccccc1C(F)(F)F)c1ccc(O)cc1	0%	69*	-4%	144%	26*	125%
CSCCC(N=C(NS(=O)(=O)c1ccc(C)cc1)c1ccccc1)C(=O)O (stereo not drawn)	-1%	18	3%	27%	-1	7%
Cc1[nH]c2ccc(C(=O)NC3CCCC3)cc2c1C	3%	x	0%	-27%	x	1%
Cc1cccc2sc(NC(=O)CCNC(=O)c3ccco3)nc12	-2%	x	-6%	-8%	x	u
CCOC(=O)N1CCC(N(CCN(C)C)C(=S)Nc2ccccc2OCC)CC1	0%	2	23%	i	3	-2%
O=C(/C=C/c1ccccc1Br)c1ccc2c(c1)OCO2	-21%	112*	-9%	64%	36*	-21%
CCCCN(C)C(=O)c1c[nH]c2ccc(S(=O)(=O)N3CCOCC3)cc2c1=O	-26%	-5	-4%	-5%	-3	6%
C=CCn1c(O)c(C=Nc2ccccc2)sc1=S	-2%	64*	14%	u	28*	26%
Cn1c(O)c(N=NC(=O)CNC(=O)/C=C/c2ccccc2)c2ccccc21	-1%	4	u	83%	22	36%
O=C(CN1CCN(c2ccccn2)CC1)N(c1ccccc1)c1ccc2ccccc2c1	-7%	-5	-16%	5.2µM*	-3	12µM*
O=C(CC1NCCNC1=O)Nc1ccc2c(c1)OCCO2 (stereo not drawn)	7%	-3	14%	-16%	16	x
CCN(CC)CCOC(=O)c1ccc(N)cc1	-4%	5	2%	u	1	16%
CCCc1ccc(S(=O)(=O)N2CCN(C(=O)CN3C(=O)NC(C)(C4CC4)C3=O)CC2)cc1 (stereo not drawn)	x	x	-12%	x	x	x
N/C(=N\OC(=O)CC1CCCCC1)c1ccc(Cl)cc1	-8%	73*	20%	35%	30*	7%
Cc1ccc(NC(=O)C(c2ccccc2)c2ccccc2)c(O)c1	-7%	1	-17%	u	-3	u
COc1ccc(N(CC(=O)Nc2ccc(Cc3ccncc3)cc2)S(=O)(=O)c2ccccc2)cc1	1%	-9	-2%	3%	-2	13µM*
Cc1cccc(C(=O)NC(=O)Nc2c(C)cc(C)nc2C)c1	1%	58*	-13%	u	21*	311%
COc1cccc(C=NNC(=O)CCCC(=O)NN=Cc2cccc(OC)c2)c1	x	x	8%	x	x	x
SMILES	SARS PLP yeast	Shiga inhibitor	AMA1-RON2 inh	Pf growth 96h	Cycloheximide cs	Pf growth 48h
COc1ccc(C)cc1Nc1n[n+](-c2ccccc2)c(-c2ccc(OC)c(OC)c2OC)s1	2%	-8	58%	1µM*	-1	u
O=C1CCN(Cc2ccc(O)cc2)CCN1CCO	-1%	-5	-2%	-9%	-2	38%
Cc1ccc2nc(SCc3cccc([N+](=O)[O-])c3)nc(C)c2c1	5%	-22	-9%	17%	-4	28%
CCC(=O)N(CCc1ccccc1)Cc1cc2ccc(OC)cc2[nH]c1=O	1%	-5	11%	3%	-3	-91%[0.00184 µM]
O=C(NCc1ccc(Cl)cc1)c1cc2ccccc2oc1=O	2%	11	4%	5.2µM*	14	-5%
CCSc1nnc([C@@H](N)Cc2c[nH]c3ccccc23)o1	-10%	13	-1%	-10%	13	-6%
CCOC(=O)c1ccc(NC(=O)N2CCN(CCc3ccccc3)CC2)cc1	-1%	12	6%	x	20*	u
COc1ccccc1N(Cc1cc(=O)[nH]c2ccccc12)C(C)=O	-1%	-8	7%	5%	-1	3%
O=C(OCC(=O)N1CCc2ccccc2C1)c1ccc(Cl)c([N+](=O)[O-])c1	4%	x	-11%	-18%	x	u
CC(NC(=O)COC(=O)C1CCN(c2ccc(C(F)(F)F)cn2)CC1)c1ccc(F)cc1 (stereo not drawn)	3%	x	8%	-2%	x	4%
Cc1nc2ccc(NC(=O)NCc3ccco3)cc2s1	3%	56*	-3%	x	43*	89%
Clc1ccc(OCCOCCNCc2ccccc2)cc1Cl	-5%	x	-3%	13µM*	-3	52%
CN(C)S(=O)(=O)c1ccc2nc(NC(=O)c3cccs3)sc2c1	-9%	70*	-5%	40%	41*	x
Brc1c(-c2ccccc2)nc2n1Cc1ccccc1-2	0%	141*	u	180%	52*	162%
CC(C)CC(=O)Nc1cccc(-c2csc(-c3ccccc3)n2)c1	-17%	+	12%	6.6µM*	39*	u
CC/C(=N\NC(=O)c1ccc2c(c1)OCO2)C12CC3CC(CC(C3)C1)C2	2%	57*	33%	x	26*	34%
COc1ccccc1C(=O)NC1CCCCCCC1	6%	102*	-4%	u	20*	u
COc1ccc(N2CC(C(=O)Nc3nnc(Cc4ccccc4)s3)CC2=O)cc1 (stereo not drawn)	1%	-10	4%	-3%	-9	12%
Cn1c2c(c(=O)n(C)c1=O)C(C(F)(F)F)(C(F)(F)F)N=C(CCC1CCCCC1)N2	-44%	20	-1%	12µM*	-2	u
